Measurements: PubChem BioAssay AID435000 (NMMLSC, 2010)
Some of the results follow. The source made the active and inactive calls.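 Rule for the calls: active = fluorescence response below 15%; inactive = the rest.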

Test: yeast superoxide dye artefact check – S. cerevisiae BY4741, flow cytometry, artefact control for yeast caloric restriction mimetic project (AID 435000);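 note: percent of the mean fluorescence averaged over all compound wells on the plate; lower means stronger quenching of DHE signal or ROS scavenging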
Conditions: S. cerevisiae BY4741, DHE fluorescence, at 10 µM, stronger effect = lower value

Fluorescence response, inactive:
CN1CCN(c2cc3c(cc2F)c(=O)c(C(=O)O)cn3CCF)CC1 100%
CC(=O)C[C@@H](O)CC(=O)[C@H]1OC(=O)CCCCCCc2ccccc21 113%
COc1ccc(CCNC(=O)c2ccccc2-c2ccccc2C(=O)O)cc1OC 110%
O=[N+]([O-])c1ccc2c(c1)Nc1nc3ccccc3nc1N2 92.7%
Cc1ccc(-c2nn(C(C)(C)C)c3ncnc(N)c23)cc1 99.5%
O=C(CN1CCN(c2ccccn2)CC1)Nc1ccc(Br)cc1 97%
O=C(O)C1CCCN1S(=O)(=O)c1ccc(Br)cc1 (configuration not stated) 90.2%
O=C(Nc1ccc(Br)cn1)c1ccc([N+](=O)[O-])cc1Cl 94%
O=C(Nc1cccc(Cl)c1Cl)c1ccccc1NC(=O)C1CC=CCC1C(=O)O (configuration not stated) 89.9%
COc1cccc(NC(=O)NCCN2CCCCC2)c1 93.8%
CC(C)NC(=O)/C(C#N)=C\c1ccc(N(C)C)c(Br)c1 92.3%
Cc1ccc(-c2nc(CSCC(=O)NC3CCN(Cc4ccccc4)CC3)c(C)o2)cc1 94.6%
CC(=O)NC1=NN(C(C)=O)C(C)(CCS(=O)(=O)c2ccc(Cl)c(Cl)c2)S1 (configuration not stated) 112%
Cn1c(Nc2ccccc2)cc(=O)n(C)c1=O 113%
COc1ccc(C)cc1S(=O)(=O)Nc1cccc(Cl)c1Cl 102%
COc1cc(-c2nnn(CC(=O)NCc3ccccc3)n2)cc(OC)c1OC 99.2%
CCn1c2ccccc2c2cc(CC(N)=O)ccc21 105%
COc1cc(NC(=O)CSc2ccc(-c3cccnc3)nn2)cc(OC)c1 123%
NC(=S)Nc1c(Cl)cccc1Cl 97.4%
COC(=O)CNC(=O)c1ccc(OC2CCN(C(=O)C3CC3)CC2)cc1 113%
Cc1ccc(C23CC4CC(CC(C(=O)NCC(=O)O)(C4)C2)C3)cc1 94.6%
CC1CCCN(S(=O)(=O)c2ccc(C(=O)Nc3nnc(-c4ccncc4)o3)cc2)C1 (configuration not stated) 109%
